Results from PubChem BioAssay AID488922 (Johns Hopkins Ion Channel Center, 2010).
The campaign covered roughly 310,000 compounds. About 3,800 (1.2%) were called active.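 The calls were made as follows: active = ratio B-score over 3 SD below the library mean, with starting fluorescence within 5 SD of its mean; inactive = the rest, inconclusive results apart.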 The sample as a whole holds a higher share of actives than the screen did.

target: Potassium channel subfamily K member 9 (Homo sapiens) (UniProt Q9NPC2); assay: KCNK9 potassium channel inhibitors, primary screen, HEK293 cells, thallium flux (AID 488922); details: HEK293 KCNK9, FluxOR thallium flux fluorescence, at 10 µM; stronger effect = lower value;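 as to B-score: negative B-score means less thallium flux so channel inhibition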
Sequence (Q9NPC2 whole entry, looked up): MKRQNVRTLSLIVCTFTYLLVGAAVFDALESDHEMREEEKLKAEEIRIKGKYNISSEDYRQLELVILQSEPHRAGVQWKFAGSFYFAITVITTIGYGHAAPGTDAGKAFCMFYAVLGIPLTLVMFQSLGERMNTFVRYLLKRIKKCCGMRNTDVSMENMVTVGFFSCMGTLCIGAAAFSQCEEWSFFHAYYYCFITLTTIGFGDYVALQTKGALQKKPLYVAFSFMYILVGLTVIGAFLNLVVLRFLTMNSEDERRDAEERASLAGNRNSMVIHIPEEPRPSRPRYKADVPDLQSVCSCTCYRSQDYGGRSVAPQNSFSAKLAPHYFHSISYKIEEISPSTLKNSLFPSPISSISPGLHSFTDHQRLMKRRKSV

| SMILES | B-score |
| --- | --- |
| CC1=C(N2CCN(c3ncccn3)CC2)CCC1=O | inactive |
| NC(=O)c1sc2nc3c(c(-c4ccccc4)c2c1N)CCC3 | inactive |
| CCCCn1c(N)c(N(CC(C)C)C(=O)c2cccc(S(=O)(=O)N3CCN(C(C)=O)CC3)c2)c(=O)[nH]c1=O | inactive |
| O=C(CN1C(=O)c2ccccc2C1=O)NCc1ccc(C(=O)O)cc1 | inactive |
| CCOc1ccc(CN(Cc2ccco2)C(c2cccs2)c2nnnn2C(C)(C)C)cc1 (stereo not drawn) | -17 (active) |
| CNS(=O)(=O)c1cccc(C(=O)NCC2CCCCC2)c1 | inactive |
| Cc1ccccc1C(=O)Nc1ccccc1Sc1ccccc1 | inactive |
| COc1ccc(C(=O)/C=C/c2cccnc2)c(OC)c1 | inactive |
| COc1cc(C(=O)OCC(=O)N(CC(C)C)C2CCS(=O)(=O)C2)ccc1OCC(C)C (stereo not drawn) | inactive |
| O=C(Nc1ccccc1Cl)Nc1cccc2cccnc12 | inactive |
| O=C(/C=C/c1cccc([N+](=O)[O-])c1)N1CCN(Cc2ccccc2)CC1 | inactive |
| O=C(NCCc1ccc(Cl)cc1Cl)c1cc([N+](=O)[O-])c[nH]c1=O | inactive |
| O=C(COC(=O)c1ccccc1NC(=O)c1ccco1)Nc1ccc2c(c1)OC(F)(F)O2 | -8.01 (active) |
| CNC1(c2nnnn2-c2c(C)cccc2C)CCOC(C)(C)C1 (stereo not drawn) | inactive |
| O=c1c([N+](=O)[O-])cc(C(F)(F)F)cn1Cc1cccc(Cl)c1 | inactive |
| Cc1ccc(C(=O)OCC(=O)N2CC(C)CC(C)C2)cc1S(=O)(=O)N1CCCCC1 (stereo not drawn) | inactive |
| Cc1ccc(C(=O)Cc2nnc(C)s2)cc1 | inactive |
| COc1cc2c(C(=O)N(C)c3cc(Cl)ccc3OC)cn(C)c(=O)c2cc1OC | inactive |
| O=C(Cc1ccc(F)cc1)N1CCN=C1SCc1cccc([N+](=O)[O-])c1 | inactive |
| CCCc1nc(SCC(=O)Nc2ccc(S(=O)(=O)N(C)C)cc2)c2ccccc2n1 | inactive |
| CN(C)S(=O)(=O)c1cccc(NC(=O)COC(=O)C2(c3ccccc3F)CCCC2)c1 | inactive |
| COc1cc(/C=N/NC(=O)c2ccc(N3CCCC3=O)cc2)ccc1O | inactive |
| CCc1ccc(NC(=O)NC(C)c2ccc3c(c2)OCO3)cc1 (stereo not drawn) | inactive |

| SMILES | B-score |
| --- | --- |
| Cn1nc(-c2ccccc2)c(-c2nc(-c3ccc(Cl)cc3)no2)c1Cl | -7.35 (active) |
| Cc1c(C(=O)NCC2CCCO2)sc2nc(-c3ccccc3)cn12 (stereo not drawn) | inactive |
| CN(CCC(=O)Nc1cc(S(=O)(=O)N(C)C)ccc1Cl)CC(=O)Nc1ccc(F)cc1 | -12.2 (active) |
| CCCCn1ccnc1C(=O)c1cccc(S(=O)(=O)N2c3ccccc3CC2C)c1 (stereo not drawn) | -11.8 (active) |
| Cc1ccc(C)c(NC(=O)CSc2nc3c(oc4ccccc43)c(=O)n2-c2ccccc2)c1 | -7.91 (active) |
| COc1ccc(C(=O)NN2C(=O)C3C(c4ccccc4)C=CC(c4ccccc4)C3C2=O)cc1 (stereo not drawn) | -8.93 (active) |
| O=C(/C=C/c1ccc(N2CCOCC2)cc1)c1ccccc1 | inactive |
| COc1cc(C(=O)Nc2oc(-c3ccccc3)c(-c3ccccc3)c2C#N)cc(OC)c1OC | -6.66 (active) |
| CC(c1ccccc1)n1c(NCCCn2ccnc2)nc2c1c(=O)[nH]c(=O)n2C (stereo not drawn) | inactive |
| COc1ccc(C2Nc3ccccc3C(=O)N2Cc2ccccc2)cc1Cn1nnc2ccccc21 (stereo not drawn) | -8.45 (active) |
| CN(Cc1c(F)cccc1Cl)C(=O)CNC(=O)c1ccc2c(c1)OCO2 | inactive |
| CCc1ccc(-c2cc(C(=O)NN3CCN(C)CC3)c3ccccc3n2)cc1 | inactive |
| CC(OC(=O)c1ccccc1OCc1ccc(Cl)cc1)C(N)=O (stereo not drawn) | inactive |
| O=c1c2c3c(sc2n(CCN2CCCC2)c(=O)n1Cc1ccccc1)CCCCC3 | inactive |
| CCOC(=O)C(=Cc1ccccc1OC)C(=O)OCC | inactive |
| CCOc1ccccc1N1CCN(C(=S)Nc2ccc(S(N)(=O)=O)cc2)CC1 | inactive |
| Cc1ccccc1-n1cc(CNC(=O)CC2C(=O)NCCN2C/C=C/c2ccccc2)cn1 (stereo not drawn) | inactive |
| CCC1Nc2ncnc(N3CCN(c4ccccc4)CC3)c2N(Cc2ccc(Cl)cc2)C1=O (stereo not drawn) | inactive |
| CCc1nnc(NC(=O)CSc2nc(SC)ns2)s1 | inactive |
| COC(=O)c1cc(NC2c3ccccc3C(=O)N2c2ccc(Cl)cn2)cc(C(=O)OC)c1 (stereo not drawn) | -8.59 (active) |
| CCc1ccccc1NC(=S)Nc1cc(OC)c(NC(=O)C(C)C)cc1OC | inactive |
| COc1ccc(-n2c(=O)[nH]c3cc(C(=O)NCCc4ccc(OC)c(OC)c4)ccc3c2=O)c(OC)c1 | inactive |
| COc1ccc(NC(=O)C(CC(C)C)NS(=O)(=O)c2ccc3c(c2)CCN3C(C)=O)cc1OC (stereo not drawn) | inactive |

| SMILES | B-score |
| --- | --- |
| O=C(OCCN1CCOCC1)C1(c2ccccc2)CCCCC1 | inactive |
| COC(=O)CSc1nc2ccccc2c(=O)n1Cc1ccccc1 | inactive |
| C=CCNC(=O)COC(=O)c1ccccc1C(=O)N(C)C1CCCCC1 | -6.84 (active) |
| CCc1ccc(NC(=O)Cn2nc(C)c([N+](=O)[O-])c2C)cc1 | inactive |
| Cc1noc(C)c1/C=N/Nc1ccc2ccccc2n1 | inactive |
| O=C(COC(=O)c1c2c(nc3ccccc13)CCCC2)c1ccc(Br)s1 | -9.29 (active) |
| CC(=O)N1Cc2ccccc2CC1C(=O)O (stereo not drawn) | inactive |
| Cc1ccc(C2Nc3ccccc3C(=O)N2CCN2CCNC2=O)cc1 (stereo not drawn) | inactive |
| Clc1ccc(-c2ncc3ccccn23)c(Cl)c1 | inactive |
| S=c1nc2ccccc2c2nc(-c3cccnc3)[nH]n12 | inactive |
| COc1ccc(C2CC(c3cccs3)=NN2c2nc(C)c(C(C)=O)s2)cc1OC (stereo not drawn) | inactive |
| CCC(C)(C)n1nnnc1C(c1ccc(OC)c(OC)c1)N1CCN(C(=O)c2ccco2)CC1 (stereo not drawn) | inactive |
| Cc1ccc(NC(=O)c2cc3ccccc3o2)cc1 | inactive |
| CC(C)C(=O)NC(=S)Nc1ccccc1F | inactive |
| O=C1[C@H]2[C@@H](c3ccc(Cl)cc3)N3C(=O)N(c4cccc(F)c4)C(=O)[C@@]3(Cc3ccccc3)[C@H]2C(=O)N1C1CCCCC1 | inactive |
| CCCN1C(=O)C(Cc2nc3ccccc3c(=O)n2-c2ccccc2)c2cc(C)ccc21 (stereo not drawn) | -9.54 (active) |
| CC(=O)N(C1=C(Cl)C(=O)c2ccccc2C1=O)c1ccc(C(=O)O)cc1 | -6.74 (active) |
| Cc1cc(C)c2cc(CN(Cc3nnnn3Cc3ccc(F)cc3)C3CCCC3)c(=O)[nH]c2c1 | inactive |
| COc1ccccc1C(=O)OCC(=O)NCCNC(=O)COC(=O)c1ccccc1OC | inactive |
| O=C(/C=C/NNC(=O)c1cccc(Br)c1)c1ccccc1 | -12.9 (active) |
| CC(C)c1nnc(NC(=O)C2CC(=O)N(CCc3ccc(F)cc3)C2)s1 (stereo not drawn) | inactive |
| O=C(Nc1cccnc1)c1cc([N+](=O)[O-])ccc1Cl | inactive |
